The source of these data is publication PMC7862700, “An all-to-all approach to the identification of sequence-specific readers for epigenetic DNA modifications on cytosine”.

What all share (assay): DAPPL (digital affinity profiling via proximity ligation, sequencing); 10 mM Tris-HCl pH 7.5, 50 mM NaCl, 1 mM DTT, 4% glycerol, room temperature, 30 min; GST-TFs on glutathione beads, 16-mer random dsDNA library, 0.1% formaldehyde crosslink after washing; high values mean tight binding
Conditions in all cases: protein: recombinant; tags: N-terminal GST; dsDNA, one strand shown

In one assay the target is T1, GABPA (Homo sapiens, UniProt Q06546 1-454).
T1 sequence: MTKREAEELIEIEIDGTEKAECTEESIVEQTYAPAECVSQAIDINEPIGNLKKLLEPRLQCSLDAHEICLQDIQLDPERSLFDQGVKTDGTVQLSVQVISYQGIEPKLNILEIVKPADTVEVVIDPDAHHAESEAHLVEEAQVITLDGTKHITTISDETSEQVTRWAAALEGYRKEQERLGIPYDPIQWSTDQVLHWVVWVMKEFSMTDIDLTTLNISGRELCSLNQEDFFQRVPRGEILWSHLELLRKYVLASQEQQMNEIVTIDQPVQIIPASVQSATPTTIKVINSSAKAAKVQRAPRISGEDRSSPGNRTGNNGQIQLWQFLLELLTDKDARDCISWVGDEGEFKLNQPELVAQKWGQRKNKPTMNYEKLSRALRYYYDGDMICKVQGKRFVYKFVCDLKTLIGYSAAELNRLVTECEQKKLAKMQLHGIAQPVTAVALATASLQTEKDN
Put shortly:
(§1)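 Each value of binding signal is a hexamer's read frequency for a factor divided by the same hexamer's frequency in the tag-only sample. Barcoded, bead-captured GST fusions of human transcription factors made in yeast were pooled with that sample and incubated with 200 nmole of a random double-stranded 16-mer DNA library in Tris/NaCl/DTT/glycerol buffer at room temperature for 30 min. Washing, 0.1% formaldehyde crosslinking, proximity ligation, PCR and Illumina NextSeq500 sequencing followed.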

The next assay concerns the target ELF1 (Homo sapiens, UniProt P32519 1-619). Put shortly: as §1
Another assay deals with SPIB (Homo sapiens, UniProt Q01892 1-262). Put shortly: as §1
In another assay the target is ETV5 (Homo sapiens, UniProt P41161 1-510). Put shortly:
as §1

The next assay has as its target T2, SPIC (Homo sapiens, UniProt Q8N5J4 1-248).
T2 sequence: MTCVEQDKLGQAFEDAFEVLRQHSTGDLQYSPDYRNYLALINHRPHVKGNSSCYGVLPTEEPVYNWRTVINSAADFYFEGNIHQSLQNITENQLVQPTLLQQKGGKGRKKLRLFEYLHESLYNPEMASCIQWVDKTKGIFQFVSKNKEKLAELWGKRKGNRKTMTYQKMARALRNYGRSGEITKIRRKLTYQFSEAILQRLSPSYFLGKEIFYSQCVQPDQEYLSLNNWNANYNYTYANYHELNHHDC
Put shortly: as §1

Another assay concerns the target T3, ETV3L (Homo sapiens, UniProt Q6ZN32 1-361).
T3 sequence: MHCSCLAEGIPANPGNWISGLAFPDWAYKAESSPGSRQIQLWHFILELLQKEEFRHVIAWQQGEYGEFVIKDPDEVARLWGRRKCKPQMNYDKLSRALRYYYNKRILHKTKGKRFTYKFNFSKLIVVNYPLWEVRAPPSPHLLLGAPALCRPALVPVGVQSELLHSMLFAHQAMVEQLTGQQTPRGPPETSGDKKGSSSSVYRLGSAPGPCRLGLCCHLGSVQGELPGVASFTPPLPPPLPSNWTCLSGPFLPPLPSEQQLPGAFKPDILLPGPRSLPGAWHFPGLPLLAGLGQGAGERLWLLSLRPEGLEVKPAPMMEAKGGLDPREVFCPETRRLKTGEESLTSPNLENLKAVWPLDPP
Put shortly:
as §1

A further assay concerns the target T4, ETV3 (Homo sapiens, UniProt P41162-2 1-143).
T4 sequence: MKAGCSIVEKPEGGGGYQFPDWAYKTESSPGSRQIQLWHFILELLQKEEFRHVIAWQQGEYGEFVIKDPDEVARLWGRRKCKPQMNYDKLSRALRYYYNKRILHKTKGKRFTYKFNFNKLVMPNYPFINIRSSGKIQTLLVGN
Put shortly: as §1

Another assay addresses T5, ELK1 (Homo sapiens, UniProt P19419 1-428).
T5 sequence: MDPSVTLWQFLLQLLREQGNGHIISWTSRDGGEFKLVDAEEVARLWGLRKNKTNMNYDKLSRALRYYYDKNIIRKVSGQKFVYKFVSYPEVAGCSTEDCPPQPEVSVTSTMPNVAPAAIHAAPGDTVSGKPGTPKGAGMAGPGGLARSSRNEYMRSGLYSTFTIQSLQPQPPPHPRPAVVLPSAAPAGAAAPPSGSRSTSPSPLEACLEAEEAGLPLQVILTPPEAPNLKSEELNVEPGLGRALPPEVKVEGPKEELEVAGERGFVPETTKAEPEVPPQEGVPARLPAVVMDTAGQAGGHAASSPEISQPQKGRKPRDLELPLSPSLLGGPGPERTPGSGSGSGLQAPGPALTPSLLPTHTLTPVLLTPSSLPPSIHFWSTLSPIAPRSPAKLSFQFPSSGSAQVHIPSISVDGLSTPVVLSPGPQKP
Put shortly:
as §1

The next assay has as its target T6, EHF (Homo sapiens, UniProt Q9NZC4 1-300).
T6 sequence: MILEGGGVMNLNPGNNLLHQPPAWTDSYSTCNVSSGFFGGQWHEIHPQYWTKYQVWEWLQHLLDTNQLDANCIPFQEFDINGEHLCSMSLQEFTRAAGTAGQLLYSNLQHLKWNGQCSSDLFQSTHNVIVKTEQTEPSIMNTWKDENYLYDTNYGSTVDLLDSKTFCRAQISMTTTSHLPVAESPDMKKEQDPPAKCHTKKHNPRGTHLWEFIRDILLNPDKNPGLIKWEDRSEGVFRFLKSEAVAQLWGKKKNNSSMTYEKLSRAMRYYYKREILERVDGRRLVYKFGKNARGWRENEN
Put shortly:
as §1

The next assay addresses T7, ELK4 (Homo sapiens, UniProt P28324-2 1-405).
T7 sequence: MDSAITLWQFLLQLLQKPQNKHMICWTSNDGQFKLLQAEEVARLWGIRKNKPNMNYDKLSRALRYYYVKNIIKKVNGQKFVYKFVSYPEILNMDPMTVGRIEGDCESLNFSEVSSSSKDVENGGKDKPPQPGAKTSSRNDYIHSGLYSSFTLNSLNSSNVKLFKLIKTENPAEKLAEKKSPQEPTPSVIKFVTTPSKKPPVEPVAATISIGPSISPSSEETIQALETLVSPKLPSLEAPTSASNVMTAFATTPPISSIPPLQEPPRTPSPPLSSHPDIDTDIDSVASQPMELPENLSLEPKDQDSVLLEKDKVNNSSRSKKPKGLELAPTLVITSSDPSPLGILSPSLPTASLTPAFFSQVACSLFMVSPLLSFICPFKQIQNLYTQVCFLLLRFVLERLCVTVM
Put shortly: as §1

For the next assay, the target named is T8, ERF (Homo sapiens, UniProt P50548 1-548).
T8 sequence: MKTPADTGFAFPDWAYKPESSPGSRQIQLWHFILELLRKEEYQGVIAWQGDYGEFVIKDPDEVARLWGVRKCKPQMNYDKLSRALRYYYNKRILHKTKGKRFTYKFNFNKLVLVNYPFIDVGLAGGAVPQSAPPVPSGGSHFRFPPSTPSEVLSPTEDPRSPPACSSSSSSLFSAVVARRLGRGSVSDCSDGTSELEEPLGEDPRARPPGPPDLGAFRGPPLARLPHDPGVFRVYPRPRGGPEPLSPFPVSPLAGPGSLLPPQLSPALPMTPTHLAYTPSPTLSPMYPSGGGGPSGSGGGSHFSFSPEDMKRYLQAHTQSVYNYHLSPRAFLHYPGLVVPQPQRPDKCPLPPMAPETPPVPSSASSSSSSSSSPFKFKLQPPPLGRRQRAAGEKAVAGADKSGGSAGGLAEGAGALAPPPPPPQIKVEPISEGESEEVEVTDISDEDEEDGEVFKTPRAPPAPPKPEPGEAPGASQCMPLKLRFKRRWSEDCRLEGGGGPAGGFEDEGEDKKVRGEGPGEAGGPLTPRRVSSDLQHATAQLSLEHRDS
Put shortly:
as §1

The target of a further assay is ETV6 (Homo sapiens, UniProt P41212 1-452). Put shortly:
as §1

The next assay has as its target T9, ELF3 (Homo sapiens, UniProt P78545 1-371).
T9 sequence: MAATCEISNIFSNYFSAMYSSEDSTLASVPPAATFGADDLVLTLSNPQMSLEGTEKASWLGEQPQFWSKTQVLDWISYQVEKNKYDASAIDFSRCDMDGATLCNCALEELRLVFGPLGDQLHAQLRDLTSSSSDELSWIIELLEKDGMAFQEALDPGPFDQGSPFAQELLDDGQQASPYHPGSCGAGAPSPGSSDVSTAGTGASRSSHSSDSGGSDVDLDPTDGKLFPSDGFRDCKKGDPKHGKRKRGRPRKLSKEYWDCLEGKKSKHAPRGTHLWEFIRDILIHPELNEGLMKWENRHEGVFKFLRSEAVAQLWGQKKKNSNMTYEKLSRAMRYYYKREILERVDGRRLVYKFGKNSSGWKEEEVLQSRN
Put shortly: as §1

In another assay the target is T10, ETS2 (Homo sapiens, UniProt P15036 1-469).
T10 sequence: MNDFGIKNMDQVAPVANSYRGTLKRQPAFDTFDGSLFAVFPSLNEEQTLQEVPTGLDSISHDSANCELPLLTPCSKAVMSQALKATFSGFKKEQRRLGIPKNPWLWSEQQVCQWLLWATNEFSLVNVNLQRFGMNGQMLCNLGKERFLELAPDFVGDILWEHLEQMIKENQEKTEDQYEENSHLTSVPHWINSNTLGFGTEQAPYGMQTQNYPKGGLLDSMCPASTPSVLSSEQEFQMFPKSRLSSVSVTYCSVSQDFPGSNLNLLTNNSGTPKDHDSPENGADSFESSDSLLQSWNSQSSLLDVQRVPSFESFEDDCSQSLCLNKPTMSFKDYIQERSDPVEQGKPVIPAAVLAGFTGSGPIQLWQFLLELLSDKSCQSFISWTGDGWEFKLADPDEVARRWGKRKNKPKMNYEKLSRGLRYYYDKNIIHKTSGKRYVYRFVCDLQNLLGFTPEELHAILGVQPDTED
Put shortly: as §1

A further assay deals with T11, SPDEF (Homo sapiens, UniProt O95238 1-335).
T11 sequence: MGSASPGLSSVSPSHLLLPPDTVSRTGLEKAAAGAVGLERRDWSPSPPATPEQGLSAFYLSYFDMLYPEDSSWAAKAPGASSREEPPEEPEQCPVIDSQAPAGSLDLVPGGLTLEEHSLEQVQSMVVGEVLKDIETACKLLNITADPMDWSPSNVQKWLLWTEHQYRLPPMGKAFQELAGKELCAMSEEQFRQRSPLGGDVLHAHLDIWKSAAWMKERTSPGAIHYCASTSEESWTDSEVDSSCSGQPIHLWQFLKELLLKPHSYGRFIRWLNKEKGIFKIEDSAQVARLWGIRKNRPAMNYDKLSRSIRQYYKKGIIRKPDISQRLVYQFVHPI
Put shortly: as §1

Sequence of ETV5 (P41161 whole entry): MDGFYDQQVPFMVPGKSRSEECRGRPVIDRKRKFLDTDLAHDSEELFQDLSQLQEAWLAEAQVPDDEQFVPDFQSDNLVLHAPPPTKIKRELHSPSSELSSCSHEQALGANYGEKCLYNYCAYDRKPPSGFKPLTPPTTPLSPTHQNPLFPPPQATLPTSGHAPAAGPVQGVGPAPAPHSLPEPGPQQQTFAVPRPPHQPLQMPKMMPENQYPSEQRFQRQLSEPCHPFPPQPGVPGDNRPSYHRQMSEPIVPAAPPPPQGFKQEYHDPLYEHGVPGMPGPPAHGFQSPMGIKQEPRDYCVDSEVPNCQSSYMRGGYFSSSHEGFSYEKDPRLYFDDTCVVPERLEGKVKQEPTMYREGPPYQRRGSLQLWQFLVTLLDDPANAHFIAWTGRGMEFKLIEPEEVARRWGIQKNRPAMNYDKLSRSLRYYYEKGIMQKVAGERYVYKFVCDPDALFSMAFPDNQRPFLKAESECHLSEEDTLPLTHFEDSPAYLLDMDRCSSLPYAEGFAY
Sequence of SPIB (Q01892 whole entry): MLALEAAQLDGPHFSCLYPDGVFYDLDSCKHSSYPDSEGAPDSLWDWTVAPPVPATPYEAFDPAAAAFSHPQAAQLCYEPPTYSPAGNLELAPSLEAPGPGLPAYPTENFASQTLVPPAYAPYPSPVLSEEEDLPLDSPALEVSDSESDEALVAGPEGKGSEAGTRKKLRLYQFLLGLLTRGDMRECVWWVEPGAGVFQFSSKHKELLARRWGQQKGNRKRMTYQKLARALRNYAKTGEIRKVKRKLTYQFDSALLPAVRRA
Sequence of ELF1 (P32519 whole entry): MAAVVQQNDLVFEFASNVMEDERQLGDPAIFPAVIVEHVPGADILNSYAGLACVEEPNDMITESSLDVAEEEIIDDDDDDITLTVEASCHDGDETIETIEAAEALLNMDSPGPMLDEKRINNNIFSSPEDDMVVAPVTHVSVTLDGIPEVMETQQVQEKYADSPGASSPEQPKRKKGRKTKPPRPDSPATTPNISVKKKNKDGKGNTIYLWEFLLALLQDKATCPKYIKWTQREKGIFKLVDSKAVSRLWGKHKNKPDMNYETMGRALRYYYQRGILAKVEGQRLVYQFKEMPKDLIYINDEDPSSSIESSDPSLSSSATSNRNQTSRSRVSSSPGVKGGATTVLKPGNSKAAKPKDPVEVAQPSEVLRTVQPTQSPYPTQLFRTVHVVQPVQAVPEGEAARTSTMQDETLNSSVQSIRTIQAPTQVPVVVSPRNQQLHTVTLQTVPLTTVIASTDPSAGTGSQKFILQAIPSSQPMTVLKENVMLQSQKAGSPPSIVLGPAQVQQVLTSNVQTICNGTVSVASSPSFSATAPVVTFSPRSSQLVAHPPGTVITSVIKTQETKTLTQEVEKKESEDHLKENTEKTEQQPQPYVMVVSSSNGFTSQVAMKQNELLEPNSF
Sequence of ETV6 (P41212 whole entry): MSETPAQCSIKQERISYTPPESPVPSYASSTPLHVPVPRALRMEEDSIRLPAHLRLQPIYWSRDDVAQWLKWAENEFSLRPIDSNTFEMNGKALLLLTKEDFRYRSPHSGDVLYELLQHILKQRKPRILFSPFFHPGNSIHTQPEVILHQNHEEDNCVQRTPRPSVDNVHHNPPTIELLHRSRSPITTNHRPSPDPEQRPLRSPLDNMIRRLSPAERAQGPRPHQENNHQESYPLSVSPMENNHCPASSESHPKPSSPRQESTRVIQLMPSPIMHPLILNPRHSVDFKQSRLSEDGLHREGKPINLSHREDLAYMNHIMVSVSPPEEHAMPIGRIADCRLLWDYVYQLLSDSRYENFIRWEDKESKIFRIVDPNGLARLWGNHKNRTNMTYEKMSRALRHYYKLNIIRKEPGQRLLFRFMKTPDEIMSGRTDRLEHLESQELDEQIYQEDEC

Turning to TGGTCG, the binding signal with GABPA was 1.08 fold enrichment (6-mer frequency, TF over GST control); with ELF1, 1.02 fold enrichment (6-mer frequency, TF over GST control); with SPIB, 1 fold enrichment (6-mer frequency, TF over GST control); with ETV5, 1.06 fold enrichment (6-mer frequency, TF over GST control); with SPIC, 1.13 fold enrichment (6-mer frequency, TF over GST control); in the assay with ETV3L, 1 fold enrichment (6-mer frequency, TF over GST control). In the assay with ETV3, the binding signal was 1 fold enrichment (6-mer frequency, TF over GST control).

Consider TGAAGC, for which the binding signal in the assay with ELK1 was 1.05 fold enrichment (6-mer frequency, TF over GST control); with EHF, 1.04 fold enrichment (6-mer frequency, TF over GST control); with ETV5, 1.01 fold enrichment (6-mer frequency, TF over GST control); with ELK4, 1.04 fold enrichment (6-mer frequency, TF over GST control); with ERF it was 1.07 fold enrichment (6-mer frequency, TF over GST control); with ETV3 it was 1 fold enrichment (6-mer frequency, TF over GST control). Also, the binding signal with ETV6 was 1.01 fold enrichment (6-mer frequency, TF over GST control).

Consider TATGAG, for which the binding signal with ELK1 was 1.02 fold enrichment (6-mer frequency, TF over GST control); with GABPA, 1.03 fold enrichment (6-mer frequency, TF over GST control); with EHF it was 1.04 fold enrichment (6-mer frequency, TF over GST control); with ETV5, 1.02 fold enrichment (6-mer frequency, TF over GST control); with SPIC, 1.16 fold enrichment (6-mer frequency, TF over GST control); with ELF3, 1.08 fold enrichment (6-mer frequency, TF over GST control). Besides, the binding signal with ERF was 1.1 fold enrichment (6-mer frequency, TF over GST control); with ETS2, 1 fold enrichment (6-mer frequency, TF over GST control); in the assay with SPDEF, 1.01 fold enrichment (6-mer frequency, TF over GST control); with ETV3, 1.09 fold enrichment (6-mer frequency, TF over GST control).
